# Measurements published in PubChem BioAssay AID489025 (Southern Research Specialized Biocontainment Screening …, 2010).
# Among all 2,300 compounds or so, about 790 (34%) were called active. No rule for the calls is given here. This is one part of the list. Measured potencies and affinities stand elsewhere.
# Test: THP-1 cell cytotoxicity, dose response, cytotoxicity control for non-replicating M. tuberculosis project (AID 489025)
# Conditions: THP-1 cell viability; series mostly up to 40 µM
row,SMILES,outcome
1,C=C(C)C1CC=C(C)/C(=N/NC(=O)CNc2ccc(OCC)cc2)C1 (stereo not drawn),inactive
2,CC(C)OC(=O)c1c2c(n3ccccc13)C(=O)c1ccccc1C2=O,inactive
3,COc1cc(C(=O)ON=C2C=C(C)C(=O)C(C)=C2)cc(OC)c1OC,inactive
4,Cc1nn2c(NCCN(C)C)c3c(nc2c1-c1ccccc1)CCCC3,inactive
5,COc1ccc(CCNc2cc(-c3ccccc3)nc3ncnn23)cc1,inactive
6,COc1cccc(C(=O)OCn2nnc3ccccc3c2=O)c1OC,inactive
7,O=C(OCn1nnc2ccccc2c1=O)c1ccc(Br)o1,inactive
8,Cc1cccc(Cn2ccc(NC(=O)c3ccc4c(c3)OCO4)n2)c1,inactive
9,Cc1ccc(NC(=O)COC(=O)CCc2c[nH]c3ccccc23)cc1[N+](=O)[O-],inactive
10,O=C(NCCC1=CCCCC1)c1ccc(F)cc1,inactive
11,Cc1ccc(NC(=O)COCC(=O)Nc2ccc(C)cc2)cc1,inactive
12,Cc1ccc(NC(=O)CNc2ccc(OC(C)C)cc2)cc1,inactive
13,CSc1ccc(C(=O)C2CCCN(Cc3cc4ccccc4[nH]3)C2)cc1 (stereo not drawn),inactive
14,COc1ccc(C(=O)C2CCCN(C(=O)c3ccc(CSC)o3)C2)cc1F (stereo not drawn),inactive
15,COC(=O)c1ccccc1NC(=O)C1CC(c2ccc(F)cc2)=NO1 (stereo not drawn),inactive
16,CC(=O)OCCN(C)c1cc(SC(C)C)c2nonc2c1[N+](=O)[O-],inactive
17,CCCNC(=O)COC(=O)c1cc2c(=O)n3ccccc3nc2s1,inactive
18,Cc1csc(=Nc2cccnc2)n1CC1CCCCC1,inactive
19,Cc1ccc2c(CC(=O)OCC(=O)Nc3ccc(Cl)cn3)coc2c1,inactive
20,O=C(Oc1ccccc1)c1cc2ccccc2o1,inactive
21,CCc1ccc(OCCCC(=O)Nc2nccs2)cc1,inactive
22,COc1ccc(NC(=O)CO/N=C2/CCCc3nonc32)c(OC)c1,inactive
23,O=C(Oc1cccc2cccnc12)c1cccc([N+](=O)[O-])c1,inactive
24,O=C(Oc1ccccc1Cl)c1ccc2c(=O)n3c(nc2c1)CCC3,inactive
25,O=C(Oc1cccc2cccnc12)c1cccc(-n2cnnn2)c1,inactive
26,Cc1cc(C(=O)COc2cccc3cccnc23)c(C)n1C,inactive

row,SMILES,outcome
1,S=c1[nH]c2ccccc2o1,inactive
2,O=C1CC(N2CCN(Cc3ccccc3)CC2)C(=O)N1CCc1ccccc1 (stereo not drawn),inactive
3,O=C1C=CC(=O)N1N(c1ccccc1)c1ccccc1,inactive
4,Cc1c(C(=O)NNC(=O)c2csc(N3CCOCC3)n2)oc2ccccc12,inactive
5,COC(=O)C1=C(C(=O)OC)C(c2cc(Cl)ccc2O)c2sc(=O)[nH]c2S1 (stereo not drawn),inactive
6,O=c1oc2ccccc2c2c1nnn2CCO,inactive
7,c1ccc(-c2nc(NCCCn3ccnc3)c3ccccc3n2)cc1,inactive
8,Fc1ccc(-c2ccc(CNCc3ccccn3)o2)cc1Cl,inactive
9,Cc1ccc(-c2cc(C(F)(F)F)n3nc(C(=O)NCCCn4ccnc4)cc3n2)cc1C,inactive
10,Clc1ccc(-c2ccc(CNCc3ccccn3)o2)cc1,inactive
11,Clc1cccc(-c2ccc(CNCc3ccccn3)o2)c1,inactive
12,O=C(NCCC1=CCCCC1)c1ccc(Br)o1,inactive
13,CC(=O)c1cccc(NC(=O)C2COc3ccccc3O2)c1 (stereo not drawn),inactive
14,CCCc1cc(=O)n2[nH]c(C)c(-c3ccccc3)c2n1,inactive
15,Cc1ccc(C(=O)CCNc2ccc(Br)cc2)o1,inactive
16,CC(=O)n1cc(/C=C2/N=C(c3ccccc3)OC2=O)c2ccccc21,inactive
17,CCCOC(=O)c1ccc(-c2ccc(C=O)o2)cc1,inactive
18,Cc1cccc(C)c1N1C(=O)CC(N2CCSCC2)C1=O (stereo not drawn),inactive
19,Cc1ccc(-c2noc(CCC(=O)Nc3cccc(C#N)c3)n2)cc1,inactive
20,COC(=O)N/N=C/c1ccc([N+](=O)[O-])s1,inactive
21,CCCOC(=O)c1ccc(NC(=O)Cc2cccs2)cc1,inactive
22,O=C(COC(=O)c1cccc([N+](=O)[O-])c1)NCc1cccs1,inactive
23,CCOC(=O)N/N=C\c1ccc([N+](=O)[O-])s1,inactive
24,C/C(Cn1nnc([N+](=O)[O-])n1)=N\NC(=O)c1ccncc1,inactive
25,Brc1c(CSc2nncc3ccccc23)nc2ccccn12,inactive
26,CCN(CC)c1ccc2cc(C(=O)NCc3ccc(F)cc3)c(=N)oc2c1,inactive

row,SMILES,outcome
1,O=c1oc2ccccc2nc1/C=C(\O)c1ccc(Br)cc1,inactive
2,C/C(=N/NC(=O)c1ccco1)c1ccc(Br)s1,inactive
3,CC(C)(C)NCC1(CO)SC(N)=NC1=O (stereo not drawn),inactive
4,O=C(C/C=N\OCc1ccc([N+](=O)[O-])cc1)Nc1ccc(F)cc1F,inactive
5,COc1n[nH]c(C(=O)Nc2cc(F)ccc2C)c1[N+](=O)[O-],inactive
6,CCc1cc2c3c(c1)C(C)CC(C)(C)N3C(=O)/C2=C1\SC(=O)NC1=O (stereo not drawn),inactive
7,O=C(COC(=O)COc1ccc(Nc2ccccc2)cc1)NCc1ccco1,inactive
8,COC(=O)CC(=O)N1CCN(c2ccc(Cl)c(Cl)c2)CC1,inactive
9,COc1ccccc1N1CCN(C(=O)c2ccc([N+](=O)[O-])s2)CC1,inactive
10,CC(C)(C)c1ccc(OCCCC(=O)NC2=NCCS2)cc1,inactive
11,COc1cc(C=O)ccc1OCCOCCOc1ccc(Cl)cc1,inactive
12,O=C1/C(=C\c2ccco2)SC(=S)N1c1ccc(O)cc1,inactive
13,CCOc1cc(C=O)cc(N=Nc2cccc([N+](=O)[O-])c2)c1O,inactive
14,O=C(Oc1ccccc1)c1cccc(COC(=O)c2cnccn2)c1,inactive
15,CCOC(=O)C1CSC(CC(=O)Nc2ccc(Cl)c(Cl)c2)C(=O)N1 (stereo not drawn),inactive
16,CC(C)(C)NC(=O)C(=O)NNC(=O)COc1ccc(Br)cc1,inactive
17,CC(/C=C/c1ccccc1)=N\NC(=O)c1ccc2c(c1)OCCO2,inactive
18,O=C(N/N=C\C=C\c1ccco1)c1cncc(Br)c1,inactive
19,CCC(=O)c1ccc(OC(=O)c2ccc(Br)o2)cc1,inactive
20,Cc1cc(C)n2[nH]c(=O)c(N=Nc3cccc(Cl)c3)c2n1,inactive
21,Clc1ccc2c(N3CCCC3)ccnc2c1,inactive
22,Cc1ccc2[nH]c(C)c(CCNC(=O)c3cc4cc([N+](=O)[O-])ccc4oc3=O)c2c1,inactive
23,CCCOC(=O)c1ccc(OC(=O)c2ccco2)cc1,inactive
24,O=C(COc1ccc([N+](=O)[O-])cc1)NNC(=O)c1cccs1,inactive
25,CCc1ccc(OCCCC(=O)NCc2ccco2)cc1,inactive
26,COc1ccc(OCCOC(=O)c2cccs2)cc1,inactive
